Measured values from PubChem BioAssay (Tox21).
Values joined by “and” are separate entries in the source; they are usually repeats but may differ in a detail not shown here. Equal entries are not always repeated. Records with an inconclusive call do not appear. Some structures have more than one record in an assay (separate samples or runs), and their calls can disagree. Active and inactive are the calls of the source. Unless noted, calls come from the whole dose curve; as a rule, active = well fitted curve in the direction sought with a large enough effect in the repeat runs; inconclusive = weak or mixed curves; inactive = no such curve, though single readings can be large; an effect the other way counts as inactive or inconclusive.

Tests used:
[1] = qHTS assay to identify small molecule antagonists of the progesterone receptor (PR) signaling pathway - cell viability counter screen (AID 1346798); note: nearly all actives have a fitted effect of over 50% in size; note: potency is the fitted concentration of half-maximal effect
Procedure, shortened: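 Viability was determined by ATP-based luminescence (CellTiter-Glo) in PR-UAS-bla HEK293T cells cultured in 2% charcoal-stripped serum and incubated 16 hr with compounds under R5020 stimulation.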

[2] = qHTS assay to identify small molecule agonists of the progesterone receptor (PR) signaling pathway - cell viability counter screen (AID 1346799; calls by dose curve; note: nearly all actives have a fitted effect of over 45% in size; note: potency is the fitted concentration of half-maximal effect)
Procedure, shortened: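 Viability was scored by ATP luminescence (CellTiter-Glo, 30 min, room temperature) in the same wells used for the reporter readout, after 16 hr compound exposure of PR-UAS-bla HEK293T cells.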

[3] = qHTS assay to identify small molecule agonists of the TGF-beta/Smad signaling pathway - cell viability counter screen (AID 1346829); note: nearly all actives have a fitted effect of over 45% in size; note: potency is the fitted concentration of half-maximal effect
Procedure, shortened: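 Luminescence from CellTiter-Glo, read after a 30 min room-temperature incubation, gives cell viability of SBE-bla HEK 293T cells treated 5 hr with compounds at 37 C.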

[4] = qHTS assay to identify small molecule agonists of the TGF-beta/Smad signaling pathway (AID 1346859; active = well fitted activation curve with a large enough effect in the signal ratio in the repeat runs, not every such curve was filed as active; the % refers to the signal ratio; note: potency is the fitted concentration of half-maximal effect; for activation: series mostly up to about 77 µM; % is set by controls: 0 for no effect and ±100 for the full control effect)
Procedure, shortened: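 Dual-wavelength fluorescence (460/530 nm emission) quantified beta-lactamase expression under the Smad binding element in HEK 293T cells following 5 hr compound treatment at 37 C.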

[5] = Human pregnane X receptor (PXR) small molecule agonists, qHTS cell viability counter screen (AID 1346977); note: nearly all actives have a fitted effect of over 50% in size; note: potency is the fitted concentration of half-maximal effect
Procedure, shortened: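 HepG2 cells stably carrying the PXR-Luc reporter are cultured with 5% charcoal-stripped FBS and treated with compounds for 24hr. CellTiter-Fluor is added at 23hr and fluorescence is read after 1hr.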

[6] = Caspase-3/7 induction in HepG2 cells by small molecules, qHTS assay (AID 1346978); note: nearly all actives have a fitted effect of over 15% in size; note: potency is the fitted concentration of half-maximal effect
Procedure, shortened: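 Wild-type HepG2 cells, 2,000/well, settled 5 hr at 37 C and 5% CO2, then compound-treated for 17 hr; caspase-3/7 activity read by luminescent Caspase-Glo 3/7 after 30 min at room temperature.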

[7] = Caspase-3/7 induction in CHO-K1 cells by small molecules, qHTS cell viability counter screen (AID 1346979); note: nearly all actives have a fitted effect of over 35% in size; note: potency is the fitted concentration of half-maximal effect
Procedure, shortened: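 Seeding: 1,500 CHO-K1 cells/well. Rest: 5hr, 37C. Treatment: compounds in DMSO, 16hr. Read: CellTiter-Fluor, 1hr, fluorescence.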

[8] = Caspase-3/7 induction in CHO-K1 cells by small molecules, qHTS assay (AID 1346980); note: nearly all actives have a fitted effect of over 15% in size; note: potency is the fitted concentration of half-maximal effect
Procedure, shortened: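 Wild-type CHO-K1 cells exposed to compounds for 17hr at 37 C, 5% CO2. Caspase-3/7 activity then measured by Caspase-Glo 3/7 luminescence after 30min at room temperature.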

[9] = Caspase-3/7 induction in HepG2 cells by small molecules, qHTS cell viability counter screen (AID 1346981); note: nearly all actives have a fitted effect of over 30% in size; note: potency is the fitted concentration of half-maximal effect
Procedure, shortened: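 CellTiter-Fluor fluorescence measured viability in the same wells used for Caspase-Glo 3/7. HepG2 (wild type) at 2,000 cells/well were pre-incubated 5 hr, dosed, and given reagent at 16 hr, with 1 hr further at 37C.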

[10] = molecular target: Nuclear receptor subfamily 1 group I member 2 (Homo sapiens) (UniProt O75469); test: Human pregnane X receptor (PXR) small molecule agonists, qHTS assay (AID 1346982); note: nearly all actives have a fitted effect of over 35% in size; note: potency is the fitted concentration of half-maximal effect; for activation: % is set by controls: 0 for no effect and ±100 for the full control effect
Nuclear receptor subfamily 1 group I member 2 (Homo sapiens), sequence (O75469 whole entry, looked up): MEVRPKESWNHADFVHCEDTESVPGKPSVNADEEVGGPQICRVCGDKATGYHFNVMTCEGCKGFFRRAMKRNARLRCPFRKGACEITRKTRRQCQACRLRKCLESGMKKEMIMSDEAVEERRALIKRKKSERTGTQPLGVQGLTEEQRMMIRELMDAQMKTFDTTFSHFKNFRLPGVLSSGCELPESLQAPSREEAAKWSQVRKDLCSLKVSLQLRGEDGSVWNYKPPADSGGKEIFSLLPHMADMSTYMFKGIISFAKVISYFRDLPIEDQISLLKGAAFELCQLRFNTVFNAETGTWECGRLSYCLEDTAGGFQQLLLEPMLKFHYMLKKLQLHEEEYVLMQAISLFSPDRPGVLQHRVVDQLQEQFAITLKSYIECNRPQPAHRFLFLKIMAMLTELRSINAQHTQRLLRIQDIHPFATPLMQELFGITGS
Procedure, shortened: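 Agonist mode: luminescence from ONE-Glo after 24 h compound exposure at 37C in HepG2 cells carrying hPXR-responsive CYP3A4 luciferase, plated in charcoal-stripped serum medium 5 h beforehand.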

[11] = molecular target: Cytochrome P450 2D6 (Homo sapiens) (UniProt P10635); test: Cytochrome P450 Family 2 Subfamily D Member 6 (CYP2D6) small molecule antagonists: luciferase reporter qHTS assay (AID 1671196); note: nearly all actives have a fitted effect of over 50% in size; note: potency is the fitted concentration of half-maximal effect
Cytochrome P450 2D6 (Homo sapiens), sequence (P10635 whole entry, looked up): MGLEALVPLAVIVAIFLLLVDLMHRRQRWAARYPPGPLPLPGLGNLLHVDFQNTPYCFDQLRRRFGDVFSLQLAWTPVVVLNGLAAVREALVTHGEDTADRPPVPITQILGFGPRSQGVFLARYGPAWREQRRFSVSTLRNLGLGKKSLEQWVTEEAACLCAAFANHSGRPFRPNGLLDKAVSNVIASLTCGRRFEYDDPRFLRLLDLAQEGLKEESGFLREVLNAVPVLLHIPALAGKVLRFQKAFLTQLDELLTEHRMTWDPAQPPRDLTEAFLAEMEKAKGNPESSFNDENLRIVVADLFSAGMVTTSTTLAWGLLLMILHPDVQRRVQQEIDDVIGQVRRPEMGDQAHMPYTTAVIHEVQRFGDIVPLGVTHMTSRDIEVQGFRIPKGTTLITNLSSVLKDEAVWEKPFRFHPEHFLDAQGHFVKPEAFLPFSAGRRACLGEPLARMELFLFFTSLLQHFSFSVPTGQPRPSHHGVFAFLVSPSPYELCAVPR
Procedure, shortened: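 CYP2D6 activity was followed as luminescence from its luciferin product after a 1 h NADPH-driven reaction at room temperature. Enzyme-substrate mix and compound were pre-incubated for 10 min, and the signal was read 20 min after adding detection reagent.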

[12] = molecular target: Cytochrome P450 2C19 (Homo sapiens) (UniProt P33261); test: Cytochrome P450 Family 2 Subfamily C Member 19 (CYP2C19) small molecule antagonists: luciferase reporter qHTS assay (AID 1671197); note: nearly all actives have a fitted effect of over 65% in size; note: potency is the fitted concentration of half-maximal effect
Cytochrome P450 2C19 (Homo sapiens), sequence (P33261 whole entry, looked up): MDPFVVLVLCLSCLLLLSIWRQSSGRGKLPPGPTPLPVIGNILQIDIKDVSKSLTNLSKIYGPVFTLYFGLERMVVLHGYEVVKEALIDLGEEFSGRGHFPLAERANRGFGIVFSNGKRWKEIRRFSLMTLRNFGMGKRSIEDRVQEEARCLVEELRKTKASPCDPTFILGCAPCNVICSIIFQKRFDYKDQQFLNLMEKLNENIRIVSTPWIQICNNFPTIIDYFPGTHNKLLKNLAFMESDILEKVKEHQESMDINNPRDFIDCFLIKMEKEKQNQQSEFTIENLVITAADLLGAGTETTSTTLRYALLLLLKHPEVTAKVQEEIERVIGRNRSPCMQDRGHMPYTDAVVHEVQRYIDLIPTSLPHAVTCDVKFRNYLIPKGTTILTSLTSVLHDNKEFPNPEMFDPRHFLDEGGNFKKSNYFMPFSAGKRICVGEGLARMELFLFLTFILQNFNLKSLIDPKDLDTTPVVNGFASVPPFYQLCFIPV
Procedure, shortened: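 CYP2C19 P450-Glo, 1536-well qHTS. Cpd + enzyme/proluciferin substrate 10 min RT; + NADPH regen, 37C 1 h; stop with luciferin detection reagent, 20 min RT, luminescence (RLU). Pos ctrl ketoconazole.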

[13] = molecular target: Cytochrome P450 2C9 (Homo sapiens) (UniProt P11712); test: Cytochrome P450 Family 2 Subfamily C Member 9 (CYP2C9) small molecule antagonists: luciferase reporter qHTS assay (AID 1671198); note: nearly all actives have a fitted effect of over 50% in size; note: potency is the fitted concentration of half-maximal effect
Cytochrome P450 2C9 (Homo sapiens), sequence (P11712 whole entry, looked up): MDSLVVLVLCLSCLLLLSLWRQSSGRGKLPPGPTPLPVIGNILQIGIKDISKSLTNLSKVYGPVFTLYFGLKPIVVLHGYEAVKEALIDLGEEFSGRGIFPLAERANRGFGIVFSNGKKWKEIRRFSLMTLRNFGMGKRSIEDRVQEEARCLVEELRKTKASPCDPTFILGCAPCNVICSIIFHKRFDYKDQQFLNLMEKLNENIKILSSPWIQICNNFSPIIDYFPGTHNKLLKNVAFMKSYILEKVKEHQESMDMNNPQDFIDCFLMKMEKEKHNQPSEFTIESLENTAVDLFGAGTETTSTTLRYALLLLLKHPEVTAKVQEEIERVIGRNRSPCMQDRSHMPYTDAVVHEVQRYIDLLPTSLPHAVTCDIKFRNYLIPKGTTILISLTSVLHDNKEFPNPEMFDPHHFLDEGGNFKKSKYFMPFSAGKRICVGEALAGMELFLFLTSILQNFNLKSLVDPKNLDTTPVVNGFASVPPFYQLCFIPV
Procedure, shortened: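 P450-Glo proluciferin substrate with CYP2C9 enzyme; 10 min RT preincubation, then NADPH regeneration 1 h at 37C; luciferin detection reagent 20 min RT, luminescence in relative luminescence units.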

[14] = molecular target: Progesterone receptor (Homo sapiens) (UniProt P06401); test: qHTS assay to identify small molecule antagonists of the progesterone receptor (PR) signaling pathway (AID 1346795; active = well fitted inhibition curve with a large enough effect in the signal ratio in the repeat runs, not every such curve was filed as active; the % refers to the signal ratio; note: potency is the fitted concentration of half-maximal effect)
Progesterone receptor (Homo sapiens), sequence (P06401 whole entry, looked up): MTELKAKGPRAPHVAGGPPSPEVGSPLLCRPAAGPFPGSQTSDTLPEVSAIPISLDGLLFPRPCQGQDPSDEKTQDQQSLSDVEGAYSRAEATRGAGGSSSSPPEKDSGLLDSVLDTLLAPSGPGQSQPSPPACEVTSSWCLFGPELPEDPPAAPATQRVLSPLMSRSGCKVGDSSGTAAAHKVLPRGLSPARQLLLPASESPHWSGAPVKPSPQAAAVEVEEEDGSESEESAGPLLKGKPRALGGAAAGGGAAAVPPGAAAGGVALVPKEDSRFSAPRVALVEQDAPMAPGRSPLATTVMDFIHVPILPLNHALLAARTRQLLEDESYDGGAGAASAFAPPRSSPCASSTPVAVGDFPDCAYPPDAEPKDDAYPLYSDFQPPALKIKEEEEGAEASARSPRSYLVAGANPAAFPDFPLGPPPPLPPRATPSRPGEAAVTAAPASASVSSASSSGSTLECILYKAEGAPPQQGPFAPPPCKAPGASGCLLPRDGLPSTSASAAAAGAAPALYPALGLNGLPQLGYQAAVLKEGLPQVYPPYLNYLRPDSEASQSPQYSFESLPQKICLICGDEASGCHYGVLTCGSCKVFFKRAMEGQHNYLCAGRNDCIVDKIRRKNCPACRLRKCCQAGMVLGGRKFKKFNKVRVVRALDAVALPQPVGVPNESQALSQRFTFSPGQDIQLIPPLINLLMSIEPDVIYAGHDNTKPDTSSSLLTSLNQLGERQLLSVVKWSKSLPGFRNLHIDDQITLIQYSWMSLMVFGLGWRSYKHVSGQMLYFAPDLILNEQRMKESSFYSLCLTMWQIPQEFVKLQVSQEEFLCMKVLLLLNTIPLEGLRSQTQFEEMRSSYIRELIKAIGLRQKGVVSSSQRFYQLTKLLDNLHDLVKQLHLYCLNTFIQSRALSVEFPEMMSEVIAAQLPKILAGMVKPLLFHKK
Procedure, shortened: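 After 6 hr plating at 37C in 2% stripped-serum medium, PR-UAS-bla HEK293T cells got compounds, then 1 nM R5020. Sixteen hours later, LiveBLAzer substrate was applied for 2 hr at room temperature and fluorescence was recorded.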

[15] = qHTS assay to identify small molecule antagonists of the TGF-beta/Smad signaling pathway - cell viability counter screen (AID 1346824)
Procedure, shortened: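 SBE-bla HEK 293T cells, incubated overnight, then compound plus 0.25 ng/mL TGF-beta1 (stock added) for 5 hr at 37 C. Viability was read in the same wells by CellTiter-Glo luminescence after 30 min at room temperature.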

[16] = molecular target: Thyrotropin-releasing hormone receptor (Homo sapiens) (UniProt P34981); test: qHTS assay to identify small molecule antagonists of the thyrotropin-releasing hormone receptor (TRHR) signaling pathway (AID 1346877; active = well fitted inhibition curve with a large enough effect in the repeat runs, not every such curve was filed as active; note: series mostly up to about 51 µM; % is set by controls: 0 for no effect and ±100 for the full control effect)
Thyrotropin-releasing hormone receptor (Homo sapiens), sequence (P34981 whole entry, looked up): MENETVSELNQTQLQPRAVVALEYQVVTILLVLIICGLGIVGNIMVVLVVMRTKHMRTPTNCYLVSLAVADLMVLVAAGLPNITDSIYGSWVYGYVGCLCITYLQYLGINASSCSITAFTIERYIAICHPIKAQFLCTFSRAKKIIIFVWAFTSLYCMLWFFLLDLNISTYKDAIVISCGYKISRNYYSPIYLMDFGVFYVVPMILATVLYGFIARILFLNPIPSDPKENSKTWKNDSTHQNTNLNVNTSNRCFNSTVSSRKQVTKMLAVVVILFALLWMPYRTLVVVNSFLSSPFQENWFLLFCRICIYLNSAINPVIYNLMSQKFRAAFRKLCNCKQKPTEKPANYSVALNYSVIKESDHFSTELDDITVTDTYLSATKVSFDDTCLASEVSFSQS
Procedure, shortened: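 Antagonist mode: after a 5 min room-temperature compound exposure, cells were stimulated with 1 nM (final) TRH. Dye-loaded TRHR-HEK293 cells were used, and calcium-dependent fluorescence was followed for 3 min, with 15-point titrations run in triplicate.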

[17] = molecular target: Thyrotropin-releasing hormone receptor (Homo sapiens) (UniProt P34981); test: qHTS assay to identify small molecule agonists of the thyrotropin-releasing hormone receptor (TRHR) signaling pathway (AID 1346891; calls by dose curve;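 note: HEK293 cells expressing TRHR with calcium dye readout; series mostly up to about 58 µM; % is set by controls: 0 for no effect and ±100 for the full control effect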)
Procedure, shortened: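 Kinetic fluorescence (3 min, 1 s intervals) reported intracellular calcium after compound transfer onto TRHR-Hek293 cells pre-loaded with dye for 2 h at 37 °C.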

[18] = molecular target: Nuclear receptor subfamily 1 group I member 2 (Rattus norvegicus) (UniProt Q9R1A7); test: Rat pregnane X receptor (rPXR) activation by small molecules, qHTS assay (AID 1346983); details: rPXR luciferase reporter cells, One-Glo luminescence, 24 h; max activation: stronger effect = higher value; note: nearly all actives have a fitted effect of over 20% in size; note: potency is the fitted concentration of half-maximal effect
Nuclear receptor subfamily 1 group I member 2 (Rattus norvegicus), sequence (Q9R1A7 whole entry, looked up): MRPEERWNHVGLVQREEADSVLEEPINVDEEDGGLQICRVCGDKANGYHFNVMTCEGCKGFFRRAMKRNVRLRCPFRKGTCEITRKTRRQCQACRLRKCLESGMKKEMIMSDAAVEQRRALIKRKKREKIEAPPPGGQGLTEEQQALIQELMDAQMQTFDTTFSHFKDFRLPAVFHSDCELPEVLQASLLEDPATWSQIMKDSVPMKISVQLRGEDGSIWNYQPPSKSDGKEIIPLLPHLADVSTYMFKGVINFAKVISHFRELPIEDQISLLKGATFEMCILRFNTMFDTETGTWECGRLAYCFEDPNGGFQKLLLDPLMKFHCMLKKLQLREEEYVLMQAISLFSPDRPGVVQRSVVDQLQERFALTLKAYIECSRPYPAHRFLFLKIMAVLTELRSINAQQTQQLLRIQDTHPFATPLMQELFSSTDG
Procedure, shortened: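 Cell-based rPXR activation assay: rPXR cells, 2,000 per well, rested 5hr at 37 C, then exposed to compounds in DMSO for 24 hr at 37 C. Luciferase activity read by One-Glo luminescence after 30 min at room temperature.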

[19] = molecular target: Nuclear receptor subfamily 1 group I member 2 (Homo sapiens) (UniProt O75469); test: CYP3A4 induction through human pregnane X receptor (PXR) by small molecules, qHTS assay (AID 1346984); note: % is set by controls: 0 for no effect and ±100 for the full control effect; nearly all actives have a fitted effect of over 40% in size
Procedure, shortened: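 Read-out is luminescence after One-Glo addition, following a 3 hr, 37C incubation with Luciferin-IPA CYP3A4 substrate (3uM final). Before that, compounds were on DPX-2 cells (HepG2 co-transfected with PXR element plus CYP3A4-promoter luciferase) for 24 hr at 37C.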

CCCCCCCCCCCCOC(=O)c1cc(O)c(O)c(O)c1
inactive: Potency [4] | Potency [8]
61.4 µM (active) and inactive: Potency [3]
active: Potency [1] 54.2 µM | Potency [2] 60.9 µM | Potency [5] 60.9 µM and 61.1 µM | Potency [6] 60.9 µM and 68.6 µM | Potency [7] 9.65 µM and 7.7 µM | Potency [9] 60.9 µM | Potency [10] 24.2 µM and 21.7 µM | Potency [11] 28.2 µM and 31.7 µM | Potency [12] 25.1 µM and 20 µM | Potency [13] 9.99 µM and 28.3 µM

COc1cc(C=C2CCC/C(=C\c3ccc(O)c(OC)c3)C2=O)ccc1O
inactive: Potency [15] | Potency [3] | Potency [4] | Potency [16] | Potency [17] | Potency [8] | Potency [10] | max activation [18] -7.88% | Potency [19]
active: Potency [14] 6.68 µM | Potency [5] 29.8 µM | Potency [7] 29.8 µM | Potency [12] 24.5 µM | Potency [13] 15.5 µM

CCOC(=O)C1=C(C)NC(C)=C(C(=O)OCC)C1c1ccccc1/C=C/C(=O)OC(C)(C)C
active: Potency [14] 26.6 µM | Potency [4] 23.9 µM | Potency [7] 33.5 µM | Potency [10] 1.33 µM | Potency [18] 3.55 µM | Potency [12] 4.9 µM | Potency [13] 1.1 µM
inactive: Potency [15] | Potency [3] | Potency [16] | Potency [17] | Potency [19]

CCN(CC)CCNc1ccc(CO)c2sc3ccccc3c(=O)c12
inactive: Potency [15] | Potency [3] | Potency [4] | Potency [16] | Potency [17] | Potency [8] | Potency [10] | Potency [12] | Potency [13]
active: Potency [1] 15 µM | Potency [2] 13.3 µM | Potency [5] 7.5 µM | Potency [6] 13.3 µM | Potency [7] 23.7 µM | Potency [9] 13.3 µM

CCCCCCC(C)Nc1ccc(Nc2ccccc2)cc1 (configuration not stated)
inactive: Potency [15] | Potency [3] | Potency [4] | Potency [16] | Potency [17] | Potency [6]
active: Potency [14] 48.6 µM | Potency [10] 21.7 µM | Potency [11] 28.3 µM | Potency [12] 5.03 µM | Potency [13] 7.1 µM

O=C(O)CCn1c2c(c3ccccc31)C[C@H](NS(=O)(=O)c1ccc(F)cc1)CC2
active: Potency [13] 17.4 µM
inactive: Potency [1] | Potency [2] | Potency [3] | Potency [5] | Potency [6] | Potency [7] | Potency [8] | Potency [9] | Potency [11] | Potency [12]

c1cc[nH]c1
inactive: Potency [1] | Potency [2] | Potency [15] | Potency [3] | Potency [4] | Potency [16] | Potency [17] | Potency [5] | Potency [6] | Potency [7] | Potency [8] | Potency [9] | Potency [10] | Potency [12] | Potency [13]

CC(=O)Nc1ccc(O)cc1
inactive: Potency [1] | Potency [2] | Potency [3] | Potency [16] | Potency [17] | Potency [5] | Potency [6] | Potency [7] | Potency [9] | Potency [10] | Potency [13]
32.9 µM (active) and inactive: Potency [11]

CCCCCCCCCCCCCc1ccccc1
inactive: Potency [1] | Potency [2] | Potency [15] | Potency [3] | Potency [4] | Potency [5] | Potency [6] | Potency [7] | Potency [8] | Potency [9] | Potency [10] | Potency [11] | Potency [13]

C/C=C/C(=O)Oc1c(CCCCCC(C)C)cc([N+](=O)[O-])cc1[N+](=O)[O-]
inactive: Potency [16] | Potency [17] | Potency [11]
active: Potency [14] 19.3 µM | Potency [5] 15.4 µM | Potency [7] 15.4 µM | Potency [8] 48.6 µM | Potency [9] 27.3 µM | Potency [12] 35.6 µM | Potency [13] 2.52 µM

Cc1ccc(O)cn1
inactive: Potency [2] | Potency [15] | Potency [3] | Potency [4] | Potency [16] | Potency [17] | Potency [5] | Potency [6] | Potency [7] | Potency [8] | Potency [9] | Potency [10] | Potency [12] | Potency [13]

CCC(C)c1cc([N+](=O)[O-])cc([N+](=O)[O-])c1OC(=O)OC(C)C (configuration not stated)
inactive: Potency [1] | Potency [15] | Potency [3] | Potency [16] | Potency [17] | Potency [6] | Potency [8]
active: Potency [5] 34.4 µM | Potency [7] 61.1 µM | Potency [9] 61.1 µM | Potency [12] 11.2 µM | Potency [13] 35.6 µM
